Data on seven compounds can be found in PubChem BioAssay (NCI).

This is part of a sample that, as a whole, favours compounds with a hit. Of some 83,000 tested, about 20% had one in any assay.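 Negative percent growth values reflect cell death: -40 means 40% of the cells present at the start died, and -100 means all died.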 Values without a mark were called inactive. The source made the active and inactive calls. The calls were made as follows: active = growth percent below 10; inactive = the rest.

Holding throughout (experiment): NCI-60 one-dose screen, 48 h (100 = growth as untreated, 0 = no growth, -100 = all killed)
Holding throughout (details): 10 µM unless noted

Assay [1] deals with DU-145 prostate.
Assay [2] relates to K-562 leukemia.
Assay [3] has as its system MALME-3M melanoma.
For assay [4], the system named is MDA-MB-231 breast.
Assay [5] relates to RXF 393 renal.
Assay [6] concerns SF-268 CNS.
Assay [7] relates to SF-295 CNS.
Assay [8] relates to SF-539 CNS.
Assay [9] has as its system UACC-257 melanoma.
Assay [10] deals with M14 melanoma.
Assay [11] deals with HCT-15 colon.
Assay [12] relates to HT29 colon.
The subject of assay [13] is SNB-75 CNS.
For assay [14], the system named is SNB-19 CNS.
The test system of assay [15] is U251 CNS.
Assay [16] deals with PC-3 prostate.
Assay [17] relates to SK-MEL-5 melanoma.
The test system of assay [18] is UACC-62 melanoma.
In assay [19] the test system is LOX IMVI melanoma.
The subject of assay [20] is SK-MEL-28 melanoma.

In the case of `COc1cc(C(=O)/C=C/c2c(-c3ccc(F)cc3)nc3sc(C)cn23)cc(OC)c1OC`, the growth in assay [1] was 39.2%; in assay [2], 7.75% (active); in assay [3], 6.76% (active); in assay [4], 38.2%; in [5] it was 44.2%; in [6], 40.4%. Also, the growth in assay [7] was 32.4%; in assay [8] it was 57.7%; in assay [9] it was 21.4%; in assay [10], 32.3%; in assay [11], 35.5%; in [12] it was 41.5%. Further, the growth in assay [13] was 50.1%; in assay [14], 66.5%; in [15], 32.9%; in assay [16], 10.7%; in [17] it was -88.8% (active); in assay [18], 23.1%. Also, the growth in [19] was 25.1%; in assay [20] it was 12.4%.
Regarding `COc1ccc(-c2nc(SCCC(C)C)nc(N/N=C\c3cccc([N+](=O)[O-])c3)c2C#N)cc1`, the growth in assay [1] was 34.1%; in assay [2], 56.8%; in assay [3], 50%; in assay [4] it was 23.4%; in [5] it was 28%; in assay [6], 25.1%. The growth in assay [7] was 32.1%; in assay [8], 27.5%; in [9], 81%; in [10] it was 61.3%; in [11], 38.7%; in assay [12] it was 30.3%. Further, the growth was -14% (active) in [13]; 45.1% in assay [14]; 8.23% (active) in assay [15]; 40.5% in assay [16]; 71.1% in [17]; 67.5% in [18]. Moreover, the growth was 18.8% in assay [19] and 67.5% in [20].
For `O=C(O)C1CCC(=O)N1C(=O)OCc1ccccc1` (stereo not given), the growth in [1] was 117%; in assay [2], 92.4%; in assay [3], 96.2%; in [4], 112%; in [5], 96.6%; in assay [6], 111%. For the same compound, the growth is 106% in assay [7]; 96.9% in assay [8]; 95.4% in [9]; 102% in assay [10]; 97.3% in assay [11]; 101% in assay [12]. Besides, the growth is 80.9% in assay [13]; 97.8% in assay [14]; 102% in assay [15]; 100% in assay [16]; 105% in [17]; 87% in [18]. The results for the growth in assay [19] and in [20] were 98% and 140%, respectively.
For `CCN(CC)S(=O)(=O)c1cccc(-c2ccc3c(NC(=O)C4CC4)n[nH]c3c2)c1`, the growth in [1] was 25.4% [6.25 µM]; in [2] it was 9.65% [6.25 µM] (active); in assay [3], 21.1% [6.25 µM]; in [4], 38.5% [6.25 µM]; in assay [5], -11.7% [6.25 µM] (active); in assay [6], 35.8% [6.25 µM]. In addition, the growth in [7] was 5.94% [6.25 µM] (active); in assay [8], -2.68% [6.25 µM] (active); in assay [9], 21.5% [6.25 µM]; in assay [10], 8.28% [6.25 µM] (active); in assay [11] it was 23.5% [6.25 µM]; in assay [12] it was 3.07% [6.25 µM] (active). Besides, the growth in assay [13] is -7.53% [6.25 µM] (active); in assay [14], 30.6% [6.25 µM]; in assay [15] it was 12.1% [6.25 µM]; in assay [16], 16.9% [6.25 µM]; in [17] it was -37.2% [6.25 µM] (active); in assay [18], 28.7% [6.25 µM]. The growth was 10.5% [6.25 µM] in [19] and 29.2% [6.25 µM] in assay [20].
As to `N=C(N)c1ccc(-c2ccc(-c3cncc4ccccc34)s2)s1`, the growth is -90% (active) in assay [1]; -59.4% (active) in assay [2]; -59.1% (active) in assay [3]; -72.3% (active) in assay [4]; -74.9% (active) in [5]; -71.5% (active) in [6]. Moreover, the growth in assay [7] was -81.3% (active); in assay [8], -77.6% (active); in [9], 123%; in assay [10] it was -76.8% (active); in assay [11], -74.2% (active); in assay [12], -77.1% (active). Also, the growth in assay [13] was -95.9% (active); in assay [14], -54.8% (active); in assay [15], -92.5% (active); in assay [16], -80.8% (active); in [17], -89.5% (active); in assay [18] it was -64.5% (active). The growth in assay [19] was -78.1% (active); in [20], -69.7% (active).
`COC(=O)[C@]12CC[C@@H](C)[C@H](C)[C@@H]1C1=CC[C@@H]3[C@@]4(C)C(C=O)=C[C@@](C)(COC(=O)/C=C/c5ccccc5)[C@@H]4[C@H](O)C[C@@]3(C)[C@]1(C)CC2`: the growth in [1] was -3.76% (active); in assay [2], 9.93% (active); in assay [3], -43.2% (active); in assay [4] it was 0.0701% (active); in [5], -40.6% (active); in assay [6] it was 14.7%. Moreover, the growth in assay [7] was 1.14% (active); in [8], -10.7% (active); in assay [9] it was -43.2% (active); in assay [10], -43% (active); in assay [11], 2.39% (active); in assay [12] it was -22.9% (active). Further, the growth is 2.38% (active) in assay [13]; 49.4% in [14]; 2.16% (active) in assay [15]; 12% in assay [16]; -64.4% (active) in [17]; -29.7% (active) in [18]. Also, the figures for the growth in assay [19] and in [20] were -95.5% (active) and -12.5% (active), respectively.
On to `CC(CN1CCCCC1)C(=O)c1ccccc1` (stereo not given), for which the growth was 104% in [1]; 101% in assay [2]; 107% in assay [3]; 99.7% in [4]; 112% in [5]; 99.9% in [6]. In addition, the growth in assay [7] was 101%; in assay [8], 92.1%; in assay [9], 103%; in [10] it was 98.3%; in assay [11] it was 107%; in [12], 101%. Also, the growth in assay [13] is 101%; in assay [14] it was 101%; in assay [15] it was 101%; in assay [16], 95.4%; in assay [17], 102%; in [18] it was 104%. Moreover, the values for the growth in assay [19] and in assay [20] were 98.3% and 106%, respectively.
